# Many of the other results were omitted from the sample, so hits are more common in it than they were.
# GBA activity up – GBA activity enhancers in patient fibroblasts, primary screen, cell-based | hit rate 0.44% among 30,000 | activation, % at 10 µM | Lysosomal acid glucosylceramidase (Homo sapiens), P04062 | L444P Gaucher fibroblasts, 4-MU-glucoside fluorescence, 3 days; in the data active = activation above about 65%;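 note: 0% = vehicle wells and 100% = positive control wells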
# Target sequence (P04062 whole entry L483P): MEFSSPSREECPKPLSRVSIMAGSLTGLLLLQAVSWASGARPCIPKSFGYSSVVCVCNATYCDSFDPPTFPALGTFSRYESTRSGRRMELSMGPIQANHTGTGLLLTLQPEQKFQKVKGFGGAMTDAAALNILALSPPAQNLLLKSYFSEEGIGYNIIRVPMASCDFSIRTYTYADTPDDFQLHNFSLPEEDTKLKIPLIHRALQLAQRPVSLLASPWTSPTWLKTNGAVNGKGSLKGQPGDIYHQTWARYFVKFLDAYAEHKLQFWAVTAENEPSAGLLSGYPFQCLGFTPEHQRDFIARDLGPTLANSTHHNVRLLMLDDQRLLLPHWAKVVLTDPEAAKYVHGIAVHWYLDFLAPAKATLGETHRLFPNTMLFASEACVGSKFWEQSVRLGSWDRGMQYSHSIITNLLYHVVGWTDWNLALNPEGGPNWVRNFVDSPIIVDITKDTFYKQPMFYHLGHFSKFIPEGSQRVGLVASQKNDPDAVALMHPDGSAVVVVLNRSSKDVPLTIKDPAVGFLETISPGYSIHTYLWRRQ
# An asterisk follows results filed as active.
SMILES,GBA activity up
Cc1cc(NC(=O)CSc2nc(-c3ccccc3)c(C#N)c(=O)[nH]2)no1,6
COc1ccc(CCNC(=O)CN2C(=O)c3ccccc3S2(=O)=O)cc1,6
CCC(Sc1nc(C)cc(=O)[nH]1)C(=O)Nc1nc2c(s1)CCCC2 (configuration not stated),81*
CC(C)CCn1nnnc1C(c1ccccc1)N1CCC(C(N)=O)CC1 (configuration not stated),87*
CCC(C)NC(=O)C1CCCN(S(=O)(=O)c2ccc(-n3cnnn3)cc2)C1 (configuration not stated),-21
Cc1ccc(C)n1-c1ccc(C(=O)NCC2CCCO2)cc1 (configuration not stated),93*
Cc1ccc(CNC(=O)CSc2nc(N3CCCCC3)nc(N3CCCCC3)n2)cc1,-2
CCOC(=O)c1oc2c(CN3CCCCC3C)c(O)ccc2c(=O)c1-c1ccc(OC)c(OC)c1 (configuration not stated),-24
CCC(Oc1ccccc1)C(=O)Nc1ccccn1 (configuration not stated),12
O=C(O)CC(NC(=O)OCc1ccccc1)c1ccccc1 (configuration not stated),-11
c1ccc(Cn2c(SCc3nc4ccccc4s3)nnc2-c2ccco2)cc1,127*
CC(C)n1nnnc1SCC(=O)Nc1ccccc1N1CCOCC1,-14
COc1cc(CSc2nnnn2-c2ccc(C)cc2)cc(OC)c1OC,-11
O=C(CN(CCc1ccccc1)C(=O)CNS(=O)(=O)c1ccccc1)NCC1CCCO1 (configuration not stated),-7
CCC(C)Oc1cccc(C(=O)Nc2ccccc2N2CCOCC2)c1 (configuration not stated),-2
Nc1nonc1-c1noc(CCCCCN2C(=O)c3ccccc3C2=O)n1,479*
CCOC(=O)N1CCN(C(=O)c2ccc3c(=O)n(Cc4ccc(OC)cc4)c(=S)[nH]c3c2)CC1,-35
CCOC(=O)c1c(C)n(C)c2cc(Br)c(C(=O)OC)cc12,-11
O=C1c2ccccc2C(=O)N1CCCc1nc(-c2ccccn2)no1,-4
CCOc1ccc(CCNS(=O)(=O)c2cnc[nH]2)cc1OCC,1
Cc1ccc(CN(CC(=O)NCCc2ccccc2)C(=O)CCCC(=O)Nc2cc(C)on2)cc1,-37
Cc1sc2nc3c(C(=O)N4CCN(c5ncccn5)CC4)cccn3c(=O)c2c1C,-59
COc1ccc(OC)c2[nH]c(=O)c(CCNC(=O)c3ccc(Br)o3)cc12,-27
O=C(CCNS(=O)(=O)c1cccc2nsnc12)NC1CCN(Cc2ccccc2)CC1,86*
Cc1cc(=O)oc2cc3c(cc12)OCCO3,-1
SMILES,GBA activity up
CC(=O)N1C(C(=O)O)CSC1c1cccc(C)c1 (configuration not stated),122*
CCc1nc(SCc2cccnc2)[nH]c(=O)c1C,-22
COc1ccccc1CN(Cc1ccco1)S(=O)(=O)c1ccc(-n2cnnn2)c(OC)c1,-16
O=C(NCc1cccs1)c1csc2ccccc12,-45
O=C(c1ccco1)c1cn[nH]c1-c1ccc(Cl)cc1O,-65
CCOC(=O)c1sc(NC(=O)c2ccc(S(=O)(=O)N3CCOCC3)cc2)cc1C,3
C=CCn1c(-c2cc(OC)c(OC)c(OC)c2)n[nH]c1=S,-7
O=C(CC1c2ccccc2Oc2ccccc21)N1CCN(c2ccccn2)CC1,-5
Clc1ccc(-n2nnnc2SCc2c(-c3ccccc3)nc3sccn23)cc1,-11
COC(=O)C1(CCSC)NC(c2ccco2)C2C(=O)N(C)C(=O)C21 (configuration not stated),3
C=CCN1CCN(C(c2ccccc2)c2nnnn2CCC(C)C)CC1 (configuration not stated),-4
Cc1cc(C)n(CCc2nc3c4ccccc4n(CC(=O)Nc4ccc(Cl)cc4F)c(=O)n3n2)n1,19
Clc1ccc(C2=Nn3c(nnc3-c3cccnc3)SC2)s1,-14
O=C(CSc1n[nH]c(=O)n1C1CC1)Nc1cc(Cl)ccc1Oc1ccccc1,10
CC(C)Oc1cccc(C(=O)Nc2ccccc2N2CCOCC2)c1,65*
COc1ccccc1NC(=O)C1=C(C)Nc2ncnn2C1c1ccccc1C (configuration not stated),-28
C=CCN(C(=O)Cn1nnc2ccccc21)C(C(=O)NCCOC)c1ccc(OC)cc1OC (configuration not stated),93*
Cc1cc2c(C)cc(=O)oc2c2c1NCCC2,76*
CC(=O)c1cccc(NC(=O)N2CCCC2C(=O)Nc2ccccc2C)c1 (configuration not stated),-20
COc1ccccc1NC(=O)C1=C(C)Nc2nnnn2C1c1ccncc1 (configuration not stated),-13
O=C(Nc1cccc(Cl)c1)Nc1nccs1,-49
CCOC(=O)Cc1cnc(NC(=O)NC(C(=O)OCC)(c2ccccc2)C(F)(F)F)s1 (configuration not stated),-15
O=C1Nc2ccccc2C(O)(C(=O)NC2CC2)N1c1ccc(Cl)c(Cl)c1 (configuration not stated),81*
COc1ccccc1C(=O)N(Cc1cccs1)C1CCS(=O)(=O)C1 (configuration not stated),-21
CCOC(=O)CN1C(=O)C2(OCCCO2)c2ccccc21,0
SMILES,GBA activity up
O=C(Nc1ccccc1N1CCOCC1)c1ccc2ccccc2n1,20
COc1ccc(S(=O)(=O)N2CCOCC2)c(Cl)c1Cl,-66
Cc1cccc(NC(=O)C2CC(O)CN2C(=O)OCc2ccccc2)c1 (configuration not stated),21
Cc1nnc(SCC(=O)NC(C)(C)C)n1CCc1ccccc1,-7
Cc1cccc(CN2CCN(CC(=O)O)C2=O)c1,12
CC(=O)c1cccc(NC(=O)N2CCCC2C(=O)NCc2ccc(C)cc2)c1 (configuration not stated),23
CCOc1ccc(NC(=O)c2cccc3c2C(=O)N(Cc2cccnc2)C3)cc1,-6
Cc1ccc(Cn2nnnc2CN2CCC(O)(c3ccccc3F)CC2)cc1,1
COC(=O)CSc1nnc(CNc2ccc(OC)cc2)n1C,3
O=C(Cn1nc(C(F)(F)F)c2c1CCCC2)NCc1ccco1,-23
Cc1cc(=O)[nH]c(SCC(=O)Nc2nc3c(s2)CCCC3)n1,-36
COC(=O)c1cn(C(=O)c2cccs2)c2ccccc12,89*
Cc1cc(NC(=O)CSc2nc3ccccc3[nH]2)no1,100*
Cc1nc(C)c(-c2csc(NCc3ccco3)n2)s1,98*
Cc1ccc(CN2C(=O)CCC2C(=O)NCc2ccco2)cc1 (configuration not stated),-6
COc1cccc(NC(=O)CSc2nncn2N)c1,3
COc1ccc(C(CC(=O)O)NC(=O)c2cccs2)cc1 (configuration not stated),-2
COC(=O)CCC(=O)Nc1ccc(Br)cc1,14
CCOC(=O)Cn1cc(C(=O)c2cccs2)c2ccccc21,-11
COC(=O)CN1C(=O)C2(OCCCO2)c2cc(Br)ccc21,139*

# Assay outcomes deposited in PubChem by The Scripps Research Institute Molecular Screening Center.
